Assay results: PubChem BioAssay AID932 (The Scripps Research Institute Molecular Screening Center, 2007)
Among all 200,000 compounds or so, about 5,100 (2.5%) were called active.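 How the source made its calls: active means activation above the screen-wide mean activation plus 3 SD (cut at about 130% in these data); inactive means the rest.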 This excerpt belongs to a sample that is enriched for actives.

assay: STAT1 signaling activators, primary screen, cell-based, HTS, luciferase reporter (AID 932); conditions: NIH 3T3 STAT1-luciferase reporter, IFN-gamma, luminescence; at 5.5 µM; active compounds read high; 100% = IFN-gamma alone, no compound;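 further: raw ratio to IFN-gamma control signal so 100% means no change and 0% no light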

Activation (% of control), inactive:
Cc1cccc(NC(=O)c2ccc3nsnc3c2)c1C 104%, COc1ccc(/C(N)=N/OC(=O)CCCc2ccccc2)cc1 108%, O=C(NCc1ccccc1Cl)c1csc2c1CCCCC2 107%, CCOC(=O)Cc1csc(NC(=O)COc2ccc3c(C)cc(=O)oc3c2)n1 102%, COc1ccc(OCC(=O)NNC(=O)c2cccc(C)c2)cc1 103%, C=CCn1c(C)cc(C2=NNC(=NCC)SC2)c1C 15.6%, Cc1ccnc(NC(=O)c2ccco2)n1 101%, O=C(c1ccc(F)cc1)N1CCCC(c2nc(-c3cccs3)no2)C1 (stereo not drawn) 96.9%, COc1ccc(C2CC(c3cccs3)=NN2c2ccccc2)cc1 (stereo not drawn) 93.2%, Cc1cccc(-n2cnc(C(=O)NNC(=S)Nc3ccccc3)c2)n1 92%, O=C(N/N=C\c1ccc(Br)cc1)c1ccc(Cn2cccn2)o1 118%, COc1cc(C(=O)NCc2ccc3c(c2)cc(C)n3C)cc(OC)c1OC 89.2%, COc1ccc(-c2noc(CSc3ccc(C)cc3)n2)cc1 102%, CCC(C)(NC(=O)c1ccccn1)C(=O)NC1CCCCC1 (stereo not drawn) 95.5%, Cc1cc(C2=NNC(=Nc3ccc(S(=O)(=O)N4CCOCC4)cc3)SC2)c(C)n1CC1CCCO1 (stereo not drawn) 99.8%, CCN(CC)CC(=O)Nc1sc2c(c1C(=O)c1ccccc1C)CCC2 100%, Cc1cc(C(=O)Nc2ccccc2N2CCOCC2)c2ccccc2n1 102%, COc1cccc(C(=O)Nc2nc3ccc(S(C)(=O)=O)cc3s2)c1 119%, ClC1(Cl)CC1CSc1ncn[nH]1 (stereo not drawn) 102%, CCCC(NC(=O)c1ccco1)c1nc2ccccc2[nH]1 (stereo not drawn) 97.5%, CC1(C)CC(=O)C/C(=N\NC(=O)c2cccs2)C1 101%, Cc1nnc(CN(C)Cc2cn[nH]c2-c2ccc(-c3ccccc3)cc2)o1 114%, Cc1nccc(-c2ccc(-n3c(C)ccc3C)cc2)n1 101%, O=C(Cn1cc(C(F)(F)F)ccc1=O)N/N=C/c1ccc(Cl)cc1Cl 116%, O=C(CSc1nnc2ccc(-c3ccncc3)nn12)N1CCCCC1 95.3%, CN1C=CC=C/C1=C1\SC(=S)N(Cc2ccccc2)C1=O 104%, OCC1(CCc2ccccc2)CCN(Cc2ccc3nsnc3c2)CC1 100%, COc1ccc(/C=N/NC(=O)CNC(=O)c2ccc(S(=O)(=O)N3CCCC3)cc2)c(OC)c1 99.5%, O=C(CSc1nnc(-c2ccco2)n1Cc1ccccc1)NC(=O)NCc1ccco1 101%, CC(=O)Nc1ccc(-c2csc(NC(=O)Nc3ccccc3)n2)cc1 95.7%, Cc1cccc(N2CCN(C(=O)/C=C/c3ccco3)CC2)c1C 99.5%, O=C(Oc1cccc(N2C(=O)C3C4c5ccccc5C(c5ccccc54)C3C2=O)c1)c1ccco1 (stereo not drawn) 102%, Cc1nn(Cc2ccc(Cl)cc2)c(Cl)c1/C=N/NC(=O)c1cccnc1 94.4%, O=C(C1=C[C@H](c2coc3ccccc3c2=O)C[C@H](OCc2ccc(CO)cc2)O1)N1CCOCC1 102%, CC(=O)NCC(=O)N1CCCC(C(=O)c2ccc3c4c(cccc24)CC3)C1 (stereo not drawn) 99.2%, COc1ccc(-n2cc(CN(C)Cc3n[nH]c(=O)[nH]3)c(-c3cccc(F)c3)n2)cc1 104%, Cn1c(=N)n(CC(O)c2cccs2)c2ccccc21 (stereo not drawn) 95.5%, COc1ccccc1-c1nnc(NC(=O)c2ccc3ncsc3c2)o1 122%, COc1ccc(C(=O)C2CCCN(C(=O)c3cc4nc(C)cc(C)n4n3)C2)cc1F (stereo not drawn) 95.3%, CCCn1c(SCC(=O)Nc2ccc(C)c(S(=O)(=O)N3CCOCC3)c2)n[nH]c1=O 90.6%, C=C(C)C(=O)Nc1cccc(C(C)=O)c1 102%, O=C(Nc1ccccc1)c1ccccc1NC(=O)C(F)(F)F 93.5%, COc1ccc(C2(CNC(=O)Cc3ccc(OC)c(OC)c3)CCCC2)cc1 94.7%, CCCCn1c(=O)c(C(C)=O)c(O)c2ccccc21 95.7%, COc1ccc2nc(Nc3nc4ccc(NC(C)=O)cc4s3)sc2c1 109%, O=C(NC1CCCC1)C(NS(=O)(=O)c1ccc(Br)s1)c1ccccc1 (stereo not drawn) 94.7%, O=c1c2c(ncn1Cc1ccccc1)nc1n2CCC1 96.7%, Cc1cccc(C)c1NC(=O)C(c1ccccc1)N1CC(=O)Nc2ccccc21 (stereo not drawn) 94.6%, CC[N+]1(CC)CC2=Cc3ccccc3CC2C1 (stereo not drawn) 106%, CCc1nc(C)cn1S(=O)(=O)c1cc([N+](=O)[O-])ccc1Cl 87.5%, Nc1nnnn1CC(=O)N/N=C/c1ccc(-c2cccc(Cl)c2)o1 94.7%, COc1ccc(CN2CCCC(CNC(=O)c3ccc(F)cc3)C2)cc1OC (stereo not drawn) 97.8%, CCC(=O)Nc1ccc(C(=O)N2CCN(C(=O)c3ccco3)CC2)cc1 99.8%, O=C(Nc1ccccc1)OCc1cc(-c2ccc(Cl)cc2)on1 95.6%, COc1ccc(C)cc1NC(=O)CSc1nnc(CC(=O)Nc2ccccc2F)n1C 92.1%

Activation (% of control), active:
CC(OC(=O)c1ccc2ccccc2n1)C(=O)c1ccccc1 (stereo not drawn) 138%, COc1ccc2nc(Nc3nc(-c4ccncc4)cs3)sc2c1 140%, Fc1ccc2nc(N3CCCCC3)sc2c1 147%, CC(C)(C)c1csc(NC2=NS(=O)(=O)c3ccccc32)n1 130%, Cc1nn2cc(-c3ccc(Cl)cc3)cnc2c1Br 140%, Cc1cc(C)c2nc(NC(=O)C3CCCO3)sc2c1 (stereo not drawn) 151%, CN(C(=O)c1ccccn1)c1nnc(-c2ccccn2)s1 142%, COc1ccc(/C(N)=N/OC(=O)Cc2ccccc2)cc1 142%, O=C(Nc1ccc2oc(-c3ccccc3F)nc2c1)c1ccco1 170%, COc1ccccc1-c1cc(C(=O)N2CCCCC2)no1 164%, CC(C)(C)C(=O)c1cnc(Nc2ccccc2)s1 156%, Cc1ccc(C(=O)CSc2nc3ccccc3c(=O)n2N)o1 140%, COc1ccc(-n2cnc3cc(NCc4ccco4)ccc32)cc1 137%
